From PubChem BioAssay come the findings set out here.

Active and inactive are the calls of the source.

The test system of experiment [1] is PRMT1 (protein arginine N-methyltransferase 1). As to the kind of experiment: PRMT1 binders on small-molecule microarrays, primary screen, biochemical, small-molecule microarray, 635 nm fluorescence (AID 1088).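 Further: binding of Prmt1 protein to compounds spotted on small-molecule microarray slides.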 Conditions: small-molecule microarray binding, higher = more signal.
Experiment [2] can be described thus: yeast growth modulation, basal conditions, primary screen, YJM789 clinical isolate, OD600, 24 h (AID 1089).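 Further: growth of clinical yeast isolate S. cerevisiae YJM 789 seeded 1000 cells per well; test concentration not given here.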 The settings on record: S. cerevisiae YJM789 growth, higher = more signal, called active from +8 up or from −8 down.
A short description of experiment [3]: fission yeast growth modulation, primary screen, strain 972, OD600, 24 h, no modulator (AID 1090).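 Further: basal condition with compound alone and no growth modifier present; test concentration not given here.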 Conditions: S. pombe 972 growth, higher = more signal, called active from +8 up or from −8 down.
Experiment [4] can be described thus: S. cerevisiae growth modulation with rapamycin, primary screen, strain BY4716, OD600, 96 h (AID 1091). Further: test concentration not given here. The settings on record: higher = more signal, called active from +8 up or from −8 down.
Experiment [5] concerns the target Torsin-1A-interacting protein 2 (Homo sapiens) (UniProt Q8NFQ8). Put plainly: LULL1 binders on small-molecule microarray, primary screen, cell lysate, human LULL1 lysate, 635/667 nm fluorescence (AID 1092).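 Further: probe is lysate of COS7 cells overexpressing human LULL1; score merges per-feature 667 nm fluorescence with signal-to-noise.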 Conditions: hLULL1 lysate binding, 635 nm fluorescence, higher = more signal.
Experiment [6] is described as follows: E. coli growth modulation, two-sided OD650, primary screen, E. coli filamentation project, strain DRC41, 24 h (AID 1093).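 Further: MC1000 strain lacking acrAB efflux and sulA so SOS filamentation is blocked; test concentration not given here.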 Conditions: OD650, 24 h, higher = more signal, called active from +8 up or from −8 down.
The nature of experiment [7]: small-molecule microarray binders of probe aLefty2, primary screen, biochemical, biotinylated probe, 635/667 nm fluorescence (AID 1094).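 Further: score merges spot fluorescence near 667 nm with spot signal-to-noise ratio.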 The settings on record: higher = more signal.
For experiment [8], the system named is Noggin (protein binding on small-molecule microarray). Put plainly: Noggin binders on small-molecule microarray, primary screen, biochemical, 635/667 nm fluorescence (AID 1095).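 Further: score merges 667 nm feature fluorescence with signal to noise over triplicate slides.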 The settings on record: 635 nm fluorescence, higher = more signal.
For experiment [9], the target named is Neurogenic locus notch homolog protein 3 (Homo sapiens) (UniProt Q9UM47). Put plainly: NOTCH3 binders on small-molecule microarray, primary screen, biochemical, 635/667 nm fluorescence (AID 1096). The settings on record: NOTCH3 binding, 635 nm fluorescence, higher = more signal.
Sequence of Neurogenic locus notch homolog protein 3 (Homo sapiens) (Q9UM47 whole entry, looked up): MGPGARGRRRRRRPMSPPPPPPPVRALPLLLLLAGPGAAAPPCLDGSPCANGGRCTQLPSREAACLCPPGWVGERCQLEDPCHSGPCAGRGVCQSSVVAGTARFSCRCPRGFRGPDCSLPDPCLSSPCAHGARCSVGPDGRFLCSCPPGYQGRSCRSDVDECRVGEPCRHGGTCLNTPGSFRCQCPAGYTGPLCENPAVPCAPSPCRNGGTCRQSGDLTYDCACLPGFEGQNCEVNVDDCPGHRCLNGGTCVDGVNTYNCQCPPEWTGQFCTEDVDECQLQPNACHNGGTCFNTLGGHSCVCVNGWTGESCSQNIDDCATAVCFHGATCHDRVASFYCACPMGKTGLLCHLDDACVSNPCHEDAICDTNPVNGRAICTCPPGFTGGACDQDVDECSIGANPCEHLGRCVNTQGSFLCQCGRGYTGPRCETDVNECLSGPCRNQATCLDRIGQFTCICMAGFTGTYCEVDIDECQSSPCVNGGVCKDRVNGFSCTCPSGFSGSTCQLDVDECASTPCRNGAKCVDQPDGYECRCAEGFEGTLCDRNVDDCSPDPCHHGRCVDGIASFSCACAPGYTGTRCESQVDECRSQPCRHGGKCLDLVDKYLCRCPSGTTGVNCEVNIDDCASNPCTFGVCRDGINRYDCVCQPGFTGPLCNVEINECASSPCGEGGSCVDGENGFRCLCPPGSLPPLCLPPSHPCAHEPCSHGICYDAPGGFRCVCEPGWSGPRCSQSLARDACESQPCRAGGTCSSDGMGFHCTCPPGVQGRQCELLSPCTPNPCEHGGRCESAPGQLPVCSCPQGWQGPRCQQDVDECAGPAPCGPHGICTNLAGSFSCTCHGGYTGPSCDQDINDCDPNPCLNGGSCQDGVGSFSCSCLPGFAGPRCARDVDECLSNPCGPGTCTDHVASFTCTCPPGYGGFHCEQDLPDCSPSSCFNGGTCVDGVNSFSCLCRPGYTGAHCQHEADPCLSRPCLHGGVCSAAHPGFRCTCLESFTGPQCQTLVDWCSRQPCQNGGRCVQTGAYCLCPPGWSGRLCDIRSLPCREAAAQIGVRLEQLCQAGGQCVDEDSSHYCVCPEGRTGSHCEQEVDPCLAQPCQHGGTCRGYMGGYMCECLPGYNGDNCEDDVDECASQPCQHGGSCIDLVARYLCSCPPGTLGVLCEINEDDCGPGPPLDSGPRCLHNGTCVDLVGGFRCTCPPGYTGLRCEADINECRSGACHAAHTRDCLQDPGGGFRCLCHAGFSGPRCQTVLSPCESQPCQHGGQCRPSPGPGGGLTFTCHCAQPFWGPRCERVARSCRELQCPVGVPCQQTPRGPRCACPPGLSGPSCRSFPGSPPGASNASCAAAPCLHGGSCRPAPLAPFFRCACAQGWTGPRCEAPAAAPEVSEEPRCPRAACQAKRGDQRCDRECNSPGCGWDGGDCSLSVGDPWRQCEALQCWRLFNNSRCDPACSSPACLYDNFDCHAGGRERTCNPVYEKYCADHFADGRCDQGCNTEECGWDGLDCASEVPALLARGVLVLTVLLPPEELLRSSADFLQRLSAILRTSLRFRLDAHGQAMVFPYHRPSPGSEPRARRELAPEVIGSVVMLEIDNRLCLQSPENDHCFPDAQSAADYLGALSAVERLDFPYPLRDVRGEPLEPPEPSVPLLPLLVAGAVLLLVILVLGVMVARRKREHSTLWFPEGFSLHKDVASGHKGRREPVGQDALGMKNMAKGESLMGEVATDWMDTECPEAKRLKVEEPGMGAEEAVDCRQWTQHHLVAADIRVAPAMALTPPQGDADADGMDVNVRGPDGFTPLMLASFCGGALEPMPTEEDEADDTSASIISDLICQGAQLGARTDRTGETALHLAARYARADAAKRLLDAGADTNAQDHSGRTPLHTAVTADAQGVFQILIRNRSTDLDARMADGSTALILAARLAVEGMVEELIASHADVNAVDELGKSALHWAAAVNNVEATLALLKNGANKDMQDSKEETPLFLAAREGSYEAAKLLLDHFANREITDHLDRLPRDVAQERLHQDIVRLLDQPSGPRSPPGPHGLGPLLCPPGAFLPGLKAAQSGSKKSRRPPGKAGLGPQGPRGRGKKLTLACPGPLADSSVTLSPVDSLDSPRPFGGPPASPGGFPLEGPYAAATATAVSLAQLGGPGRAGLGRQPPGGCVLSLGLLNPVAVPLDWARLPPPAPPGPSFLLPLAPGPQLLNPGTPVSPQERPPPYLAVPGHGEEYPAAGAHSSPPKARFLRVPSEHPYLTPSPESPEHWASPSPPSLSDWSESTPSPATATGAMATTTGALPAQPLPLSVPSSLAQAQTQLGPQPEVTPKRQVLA
A short description of experiment [10]: small-molecule microarray binders of probe aEGFR, primary screen, biochemical, biotinylated probe, 635/667 nm fluorescence (AID 1097).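 Further: probe is a biotinylated anti-EGFR antibody binding compounds printed on slides; score combines fluorescence near 667 nm and signal to noise of each spot.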 Conditions: higher = more signal.
Experiment [11] has as its system Plasmodium falciparum Sir2 (PF13_0152, Sir2A). Put plainly: pfSir2 binders on small-molecule microarrays, primary screen, biochemical, small-molecule microarray, 635 nm fluorescence (AID 1098).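 Further: score merges spot fluorescence intensity with its signal-to-noise ratio.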 The settings on record: small-molecule microarray binding, fluorescence 635 nm; higher = more signal.
Experiment [12] is described as follows: small-molecule microarray binders of probe aDKK1, primary screen, biochemical, biotinylated probe, 635/667 nm fluorescence (AID 1099).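 Further: score merges 667nm spot fluorescence with signal to noise across triplicate slides; reference of the scale not given here.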 The settings on record: higher = more signal.
The nature of experiment [13]: small-molecule microarray binders of probe aCHRDL2, primary screen, biochemical, biotinylated probe, 635/667 nm fluorescence (AID 1100). Conditions: higher = more signal.
Experiment [14] can be described thus: splicing luciferase reporter signal modulators, primary screen, spliceosome inhibition project, cell-based, HEK293, splice +/- reporter (AID 1101).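 Further: HEK293 cells carrying a splicing-competent luciferase reporter gene; test concentration not given here.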 The settings on record: luminescence, 24 h, higher = more signal, called active from +8 up or from −8 down. In general terms: Reporter assays use an easily measured gene product as a stand-in for the process of interest.

Experiment [15] has as its target Fibroblast growth factor 10 (Homo sapiens) (UniProt O15520). Put plainly: FGF10 binders on small-molecule microarrays, primary screen, biochemical, small-molecule microarray, 635 nm fluorescence (AID 1102). The settings on record: FGF10 binding, fluorescence 635 nm, higher = more signal.
In experiment [16] the test system is glycogen synthase kinase-3 (GSK3A per assay name; protocol says GSK3B). Put plainly: GSK3 binders on small-molecule microarrays, primary screen, biochemical, small-molecule microarray, 635 nm fluorescence, GSK3A (AID 1103). Further: the record names both GSK3A and GSK3B. Conditions: small-molecule microarray binding, fluorescence 635 nm; higher = more signal.
Experiment [17] addresses Epidermal growth factor receptor (Homo sapiens) (UniProt P00533). Put plainly: EGFR binders on small-molecule microarrays, primary screen, biochemical, small-molecule microarray, 635 nm fluorescence (AID 1104).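 Further: score merges 667 nm emission intensity with spot signal to noise over triplicate slides.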 Conditions: EGFR binding, higher = more signal.
Experiment [18] addresses Follistatin-related protein 3 (Homo sapiens) (UniProt O95633). Put plainly: FSTL3 binders on small-molecule microarrays, primary screen, biochemical, small-molecule microarray, 635 nm fluorescence (AID 1105).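 Further: score merges emission near 667 nm and signal to noise per printed spot across three slides.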 The settings on record: FSTL3 binding, higher = more signal.
Experiment [19] has as its target Dickkopf-related protein 1 (Homo sapiens) (UniProt O94907). Put plainly: DKK1 binders on small-molecule microarrays, primary screen, biochemical, small-molecule microarray, 635 nm fluorescence scan (AID 1106).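 Further: score merges emission near 667 nm with signal to noise over three replicate slides.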 The settings on record: DKK1 binding, higher = more signal.
The test system of experiment [20] is Inhibin beta A chain (activin A). Put plainly: INHBA (activin A) binders on microarrays, primary screen, biochemical, small-molecule microarray, 635 nm fluorescence scan (AID 1107).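 Further: mouse activin A protein probed at 4.33 µg/mL on printed slides; score merges bound-protein fluorescence near 667 nm with spot signal-to-noise.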 Conditions: small-molecule microarray binding, higher = more signal.

Sequence of Dickkopf-related protein 1 (Homo sapiens) (O94907 whole entry, looked up): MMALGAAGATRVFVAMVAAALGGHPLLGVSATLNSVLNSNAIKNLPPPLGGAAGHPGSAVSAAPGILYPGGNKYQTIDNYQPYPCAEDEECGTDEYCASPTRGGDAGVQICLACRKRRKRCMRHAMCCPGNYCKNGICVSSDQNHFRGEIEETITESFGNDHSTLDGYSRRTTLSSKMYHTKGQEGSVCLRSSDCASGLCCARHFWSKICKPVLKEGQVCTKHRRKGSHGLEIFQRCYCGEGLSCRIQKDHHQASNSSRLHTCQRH
Sequence of Follistatin-related protein 3 (Homo sapiens) (O95633 whole entry, looked up): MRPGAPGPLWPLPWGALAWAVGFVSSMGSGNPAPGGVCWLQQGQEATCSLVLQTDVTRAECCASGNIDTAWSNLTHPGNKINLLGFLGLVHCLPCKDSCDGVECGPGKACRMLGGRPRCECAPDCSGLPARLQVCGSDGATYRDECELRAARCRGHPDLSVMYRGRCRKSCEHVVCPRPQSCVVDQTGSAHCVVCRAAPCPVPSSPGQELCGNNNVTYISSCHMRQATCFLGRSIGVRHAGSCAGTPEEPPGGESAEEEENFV
Sequence of Torsin-1A-interacting protein 2 (Homo sapiens) (Q8NFQ8 whole entry, looked up): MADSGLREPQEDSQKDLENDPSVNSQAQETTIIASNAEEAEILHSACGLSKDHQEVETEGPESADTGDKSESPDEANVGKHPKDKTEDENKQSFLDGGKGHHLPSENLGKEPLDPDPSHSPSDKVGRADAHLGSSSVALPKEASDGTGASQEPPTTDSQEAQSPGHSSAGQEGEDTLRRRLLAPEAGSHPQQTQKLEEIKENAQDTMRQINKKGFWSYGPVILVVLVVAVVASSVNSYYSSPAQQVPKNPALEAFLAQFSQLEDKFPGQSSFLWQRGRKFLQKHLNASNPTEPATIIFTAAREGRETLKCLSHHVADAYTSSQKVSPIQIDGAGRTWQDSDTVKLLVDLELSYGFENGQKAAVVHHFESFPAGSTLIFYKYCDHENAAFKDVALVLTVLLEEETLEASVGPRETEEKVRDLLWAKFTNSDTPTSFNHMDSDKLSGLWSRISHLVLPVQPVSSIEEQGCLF
Sequence of Fibroblast growth factor 10 (Homo sapiens) (O15520 whole entry, looked up): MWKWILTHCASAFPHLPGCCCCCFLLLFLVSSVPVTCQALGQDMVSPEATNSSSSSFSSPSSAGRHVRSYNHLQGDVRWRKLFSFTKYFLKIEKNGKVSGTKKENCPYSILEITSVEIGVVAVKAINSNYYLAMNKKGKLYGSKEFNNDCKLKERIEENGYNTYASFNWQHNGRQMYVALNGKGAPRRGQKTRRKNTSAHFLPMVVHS
Sequence of Epidermal growth factor receptor (Homo sapiens) (P00533 whole entry, looked up): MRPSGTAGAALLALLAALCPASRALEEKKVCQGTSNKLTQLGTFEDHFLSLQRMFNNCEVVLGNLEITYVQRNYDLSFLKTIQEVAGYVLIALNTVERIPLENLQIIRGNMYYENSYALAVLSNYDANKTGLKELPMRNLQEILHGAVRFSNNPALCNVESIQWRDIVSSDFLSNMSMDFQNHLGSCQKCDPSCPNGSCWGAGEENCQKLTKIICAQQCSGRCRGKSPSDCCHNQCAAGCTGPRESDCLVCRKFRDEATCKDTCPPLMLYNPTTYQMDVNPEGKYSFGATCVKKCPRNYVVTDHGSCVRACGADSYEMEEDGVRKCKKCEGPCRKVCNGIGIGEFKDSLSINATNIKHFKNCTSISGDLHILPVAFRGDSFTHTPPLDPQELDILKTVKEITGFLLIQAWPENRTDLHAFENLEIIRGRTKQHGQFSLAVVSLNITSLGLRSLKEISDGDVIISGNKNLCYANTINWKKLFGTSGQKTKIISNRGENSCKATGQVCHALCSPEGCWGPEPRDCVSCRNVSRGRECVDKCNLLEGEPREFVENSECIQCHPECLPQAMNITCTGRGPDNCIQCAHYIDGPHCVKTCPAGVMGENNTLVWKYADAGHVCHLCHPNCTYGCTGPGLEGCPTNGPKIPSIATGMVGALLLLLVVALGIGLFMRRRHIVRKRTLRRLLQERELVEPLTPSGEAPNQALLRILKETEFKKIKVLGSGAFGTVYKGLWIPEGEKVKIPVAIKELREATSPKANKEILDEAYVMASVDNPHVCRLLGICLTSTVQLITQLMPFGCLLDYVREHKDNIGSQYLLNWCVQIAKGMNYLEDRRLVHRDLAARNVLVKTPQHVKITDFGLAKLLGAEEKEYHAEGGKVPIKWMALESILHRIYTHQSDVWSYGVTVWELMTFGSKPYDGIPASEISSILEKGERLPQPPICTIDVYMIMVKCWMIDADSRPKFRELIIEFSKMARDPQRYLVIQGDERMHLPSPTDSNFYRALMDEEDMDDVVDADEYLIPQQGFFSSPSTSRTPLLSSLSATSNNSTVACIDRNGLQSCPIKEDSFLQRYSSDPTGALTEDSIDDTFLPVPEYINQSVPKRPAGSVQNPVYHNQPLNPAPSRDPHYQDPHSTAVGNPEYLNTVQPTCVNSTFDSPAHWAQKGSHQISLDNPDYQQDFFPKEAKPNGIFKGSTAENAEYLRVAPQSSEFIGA

As to `Cc1cc(C)c(C(O)C2C=CC3C(=O)NC(=O)C3N2Nc2ccccn2)c(C)c1` (stereo not given), the composite z-score in [1] came out at 0.442; in [5], 1.65; in experiment [7], 0.0961; in [8] it was 0.0197; in [9], 0.525; in experiment [10] it was 0.0221. In addition, the composite z-score in experiment [11] is -0.0405; in experiment [12], 0.118; in [13] it was 0.862; in experiment [15] it was 0.158; in experiment [16], 0.22; in experiment [17] it was -0.373. Further, the results for the composite z-score in experiment [18], in [19] and in experiment [20] were 0.547, -0.669 and 0.838, respectively. Further, the z-score in experiment [2] is 0.441 (inactive); in [3] it was 1.11 (inactive); in experiment [4], 0.415 (inactive); in experiment [6], -1.16 (inactive); in [14] it was 1.43 (inactive).
For the compound `O=C(CS)NCCCCCNC(=O)[C@H]1C[C@H]2C(=O)N[C@@H](Cc3ccccc3)C(=O)N2[C@H]1c1cccc(OCCO)c1`, the composite z-score worked out at 1.52 in [1]; 2.55 in experiment [5]; 0.0669 in experiment [7]; 1.44 in experiment [8]; 1.09 in experiment [9]; 0.12 in experiment [10]. Further, the composite z-score stood at 1.4 in [11]; 0.185 in experiment [12]; 0.373 in [13]; 1.41 in experiment [15]; 1.36 in experiment [16]; 0.98 in experiment [17]. Besides, the composite z-score amounted to 1.42 in [18], 1.61 in experiment [19] and 0.597 in experiment [20]. In addition, the z-score in experiment [2] was -3.02 (inactive); in experiment [3], -0.991 (inactive); in [4] it was -0.276 (inactive); in [6], 1.94 (inactive); in [14] it was 0.101 (inactive).
For the compound `CC(C)(C)OC(=O)CC[C@@]1(C(=O)N2CCOCC2)N=C(c2ccc(OCCCO)cc2)O[C@@H]1c1ccccc1N=[N+]=[N-]`, the composite z-score in experiment [1] amounted to 1.53; in experiment [5], 3.67; in [7] it was 0.0769; in [8], 0.952; in experiment [9], 1.06; in experiment [10], 0.127. For the same compound, the composite z-score in [11] was found to be 1.3; in experiment [12] it was 0.981; in experiment [13] it was 1.04; in experiment [15], 1.33; in experiment [16], 0.451; in experiment [17], 0.295. Further, the composite z-score came out at 1.13 in [18], 0.458 in experiment [19] and 1.03 in experiment [20]. For the same compound, the z-score in experiment [2] is 0.501 (inactive); in experiment [3] it was -0.165 (inactive); in [4] it was 0.404 (inactive); in experiment [6] it was 1.29 (inactive); in experiment [14], -1.07 (inactive).
For the compound `O=c1cccc(-c2ccc3ccccc3c2)o1`, the composite z-score was -0.387 in experiment [1]; -0.0751 in experiment [5]; 0.0673 in experiment [7]; -0.0993 in experiment [8]; -0.349 in experiment [9]; -0.138 in experiment [10]. The composite z-score is -0.271 in [11]; 0.216 in [12]; 0.591 in experiment [13]; -0.0487 in experiment [15]; -0.964 in [16]; 0.0697 in [17]. The composite z-score was -0.0172 in [18], -0.139 in experiment [19] and 1.15 in experiment [20]. In addition, the z-score in experiment [2] is -11.9 (active); in experiment [3], -15 (active); in [4] it was -3.02 (inactive); in experiment [6], 1.82 (inactive); in experiment [14], -0.823 (inactive).
As to `COc1ccc([Si](C)(C)[C@@H]2[C@@H](CCO)O[C@]3(C(=O)N(Cc4ccc(N5C(=O)c6cccc7cccc5c67)cc4)c4ccccc43)[C@H]2C)cc1`, the composite z-score in experiment [1] was 0.856; in experiment [5], 0.854; in experiment [7], -0.0728; in experiment [8], -0.753; in experiment [9] it was -0.017; in [10] it was -0.208. Further, the composite z-score in experiment [11] is 1.03; in [12] it was 0.0129; in [13], 0.598; in [15], -0.66; in experiment [16], -0.445; in experiment [17], -1.13. In addition, the values for the composite z-score in experiment [18], in [19] and in experiment [20] were -0.66, -0.674 and -0.194, respectively. The z-score is 1.41 (inactive) in [2]; 1.54 (inactive) in experiment [3]; 35.5 (active) in experiment [4]; 0.631 (inactive) in experiment [6]; -1.11 (inactive) in experiment [14].
